Our source for the growth values is PubChem BioAssay (NCI).

Where “and” joins values, the source holds several entries; their conditions need not be identical. Equal entries are not always repeated. Compounds without any hit were thinned out: in the full panel of roughly 83,000, 20% have a hit.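 Assay: single dose, 48 h. Readout: percent growth (0 = no net growth; negative = cell death). Active: <10.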 Unmarked numbers belong to inactive results. Calls of active or inactive are those of the source.

For the experiment, the system named is HL-60(TB) leukemia. Briefly: NCI-60 one-dose screen, 48 h (100 = growth as untreated, 0 = no growth, -100 = all killed). Conditions: 10 µM unless noted.
With `CCN(CC)S(=O)(=O)c1ccc(OC)c(NC(=O)c2[nH]c(C)c3c2CCCCC3=O)c1`, the growth was 4.18% (active).

As for `CS(=O)(=O)Nc1cccc(C(=O)NCc2ccc(N3CCOCC3)cc2)c1`, the growth was 91.9%.

In the case of `COc1ccc(Sc2ccc3[nH]c(=O)nc(N)c3c2)cc1`, the growth is 94.9%.

Consider `O=S(=O)(NC1c2ccccc2Oc2ccccc21)c1ccccc1`, for which the growth was 86.5%.

Regarding `C=CCn1c(C)nc2cc(Nc3nc(Nc4ccc5nc(C)n(CC=C)c5c4)nc4ccccc34)ccc21`, the growth is 84%.

Consider `O=C(/C=C/c1c(-c2ccccc2)[nH]c2ccccc12)S(=O)(=O)c1ccccc1`, for which the growth was -22.1% (active).

Turning to `C=CCN(CCOC(=O)c1ccc([N+](=O)[O-])cc1)CCOC(=O)c1ccc([N+](=O)[O-])cc1`, the growth was 88.1%.

As to `O=C(O)C1C2C=CC(C2)C1C(=O)O` (centres undefined), the growth was 25.8% and 104%.

Turning to `Cc1nnc(/N=C2\NC(=O)/C(=C/c3ccc(N(C)C)cc3)S2)s1`, the growth is 99.6%.

For the compound `CCc1cnn2c(NCc3ccc[n+]([O-])c3)cc(N3CCCC[C@H]3CCO)nc12`, the growth was -43.2% (active).

On to `O=C(c1ccccc1)C1C(=O)N2C(=S)N(c3ccccc3)C(=O)C2C1c1ccc(Cl)cc1` (centres undefined), for which the growth is 100%.

As for `CCNC(=O)CCCCC(=O)c1c(C)[nH]c(/C=C2\N=C(c3ccc[nH]3)C=C2OC)c1C`, the growth is 66.9%.

As for `CC1(C)CC[C@]2(C(=O)NCCNCCN)CC[C@]3(C)C(=CC[C@@H]4[C@@]5(C)CCC(=O)C(C)(C)[C@@H]5CC[C@]43C)[C@@H]2C1`, the growth is -52.9% (active).

For `COc1cc(-c2nccc3cc4c(cc23)OCO4)cc(OC)c1OC`, the growth is 5.43% (active) and 9.65% (active).

With `CC(C)N(Cc1ccccc1)c1c(S)ssc1=S`, the growth was -23.3% (active).

As for `O=c1oc2ccc(Cl)cc2c(=O)n1-c1cc(C(F)(F)F)cc(C(F)(F)F)c1`, the growth is -20.6% (active).

Take `O=C(/C=C/c1ccccc1)c1cccc(O)c1`: the growth is 72.1%.

With `COc1cc2nc(Cl)nc(Nc3cccc(C(=O)/C=C/c4ccc(Br)cc4)c3)c2cc1OC`, the growth was 77.8%.

Regarding `O=C(NC1C(O)OC(CO)C(O)C1O)NS(=O)(=O)c1ccc(Cl)cc1` (centres undefined), the growth is 93.4%.

Take `CCOC(=O)c1sc2ncc(-c3ccc(OC)cc3)n2c1C`: the growth was 86.5%.

Consider `C=C1C(=O)O[C@H]2[C@H]1CC/C(COC(=O)N[C@H]1C[C@H](O[C@H]3C[C@](O)(C(=O)CO)Cc4c(O)c5c(c(O)c43)C(=O)c3c(OC)cccc3C5=O)O[C@@H](C)[C@H]1O)=C\CC[C@@]1(C)O[C@@H]21`, for which the growth was -31.2% (active).

Take `COC1=CC(c2ccc[nH]2)=N/C1=C\c1[nH]c(C)c(C(=O)OCc2ccccc2)c1C`: the growth is -8.78% (active).

On to `COc1cccc(NC(=O)Cn2cc(CN3CCN(c4ccnc5cc(Cl)ccc45)CC3)nn2)c1`, for which the growth is 124%.

For the compound `COc1cc2nc(-c3ccc(C(F)(F)F)cc3)cc(OCCN3CCCC3)c2cc1OC`, the growth was 66.8%.

As to `N#Cc1cc(-c2nc3ccccc3s2)c(=O)n(NS(=O)(=O)c2ccc(Cl)cc2)c1N`, the growth is 103%.

On to `COc1ccc2c(O)c(/C=C3\N=Nc4ncccc43)oc2c1C[C@H]1CCNC[C@H]1F`, for which the growth was -45.4% (active).

On to `O=C(CN1CCOCC1)Nc1ccc(-c2nc3ccccc3s2)cc1`, for which the growth is 101%.

Consider `CC1=C(C)C[C@]2(C(=O)O[C@H]3CCCC[C@@H]32)[S@](=O)C1`, for which the growth was 98.1%.

`N#Cc1c(N)[nH]c(S)c1C#N`: the growth is 99%.

In the case of `CC(=O)N1c2ccccc2NC2=C(C(=O)N(Cc3ccccc3)C2(C)C)C1c1ccco1` (centres undefined), the growth is 9.63% (active).

As for `Cc1cc(CCNC=O)c(C)c2c1sc1ccccc12`, the growth is 91.9%.

Turning to `Brc1ccc2c(c1)CN(C1CCCCC1)CO2`, the growth is 106%.

Regarding `O=C(c1nn(-c2ccc(Cl)cc2)cc1O)n1nc(C(F)(F)F)cc1-c1ccccc1`, the growth was -14.8% (active).

Turning to `COc1cc(/C=N/NC(=O)c2cnn3c2NC(c2ccccc2)C3)ccc1OC1CCCC1` (centres undefined), the growth was 40.8%.

Consider `CN(C)CCNC(=O)n1cc(-c2ccncc2)c(-c2cc(O)cc(Cl)c2)n1`, for which the growth was 87.1%.

Regarding `NC1=NC(c2ccccc2)C2=C(N1)/C(=C/c1ccccc1)CCC2` (centres undefined), the growth was 80.7%.

On to `O=C1c2cccnc2C(=O)c2c1c(C(=O)OCCN1CCCCC1)c1ccccn21`, for which the growth was -46.5% (active).

For the compound `O=C1c2ccc3c4c5ccc(c24)C(=O)N1CCCOCCCCOCCCNCc1ccc(cc1)CNCCCOCCCCOCCCN(C3=O)C5=O`, the growth was -61.1% (active).

Take `COc1ccc(-c2cc(-c3cc4ccccc4oc3=O)n(-c3ccccc3)n2)cc1`: the growth is 91.6%.
